Records with an inconclusive call do not appear. Calls of active or inactive are those of the source. Unless noted, the call rests on the fitted dose curve; in most records, active means well fitted curve in the direction sought with a large enough effect in the repeat runs; inconclusive means weak or mixed curves; inactive means no such curve, though single readings can be large; an effect the other way counts as inactive or inconclusive.
What was measured:
[1] = biological target: Progesterone receptor (Homo sapiens) (UniProt P06401); experiment: qHTS assay to identify small molecule agonists of the progesterone receptor (PR) signaling pathway (AID 1346784; calls by dose curve; further: nearly all actives have a fitted effect of over 30% in size)
Chain of Progesterone receptor (Homo sapiens) (P06401 whole entry, looked up): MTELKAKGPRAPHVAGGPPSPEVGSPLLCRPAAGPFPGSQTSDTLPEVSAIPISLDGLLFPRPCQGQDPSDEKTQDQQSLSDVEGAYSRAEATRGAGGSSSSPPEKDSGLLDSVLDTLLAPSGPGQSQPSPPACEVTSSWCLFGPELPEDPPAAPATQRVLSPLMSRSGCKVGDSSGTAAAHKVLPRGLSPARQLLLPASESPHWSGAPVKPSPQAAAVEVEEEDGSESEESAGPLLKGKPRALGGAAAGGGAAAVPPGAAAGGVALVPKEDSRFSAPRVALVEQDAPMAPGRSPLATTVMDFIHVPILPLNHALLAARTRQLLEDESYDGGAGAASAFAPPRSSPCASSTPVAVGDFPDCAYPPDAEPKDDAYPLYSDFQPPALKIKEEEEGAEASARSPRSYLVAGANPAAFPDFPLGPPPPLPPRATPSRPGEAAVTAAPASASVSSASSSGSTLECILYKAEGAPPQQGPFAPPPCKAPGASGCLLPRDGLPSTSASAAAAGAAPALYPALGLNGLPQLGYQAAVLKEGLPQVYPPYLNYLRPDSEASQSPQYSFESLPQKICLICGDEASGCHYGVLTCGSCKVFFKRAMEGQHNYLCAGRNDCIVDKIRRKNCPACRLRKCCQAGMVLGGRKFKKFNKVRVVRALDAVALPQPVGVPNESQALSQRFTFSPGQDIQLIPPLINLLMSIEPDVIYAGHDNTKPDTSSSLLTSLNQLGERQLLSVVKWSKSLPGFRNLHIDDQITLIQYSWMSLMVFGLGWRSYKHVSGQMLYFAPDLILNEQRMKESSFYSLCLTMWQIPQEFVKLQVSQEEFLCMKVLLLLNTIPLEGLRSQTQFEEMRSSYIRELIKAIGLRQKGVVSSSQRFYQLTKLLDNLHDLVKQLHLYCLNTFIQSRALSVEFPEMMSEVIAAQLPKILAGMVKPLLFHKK
Outline: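 PR-UAS-bla HEK 293T cells (beta-lactamase reporter under UAS) in 2% charcoal-stripped FBS, dosed with 23 nL compound after 6 hr, incubated 16hr at 37C. LiveBLAzer B/G FRET substrate added, fluorescence read after 2 hours.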

[2] = qHTS assay to identify small molecule antagonists of the progesterone receptor (PR) signaling pathway - cell viability counter screen (AID 1346798); further: nearly all actives have a fitted effect of over 50% in size; further: potency means the concentration at half of the fitted maximal effect; on activity change, negative = cytotoxicity: series mostly up to about 92 µM
Outline: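 PR-UAS-bla HEK293T cells, 3,000/well in 2% charcoal-stripped FBS medium, dosed with compounds plus R5020 agonist and incubated 16 h at 37C. Viability then measured in the same wells by CellTiter-Glo luminescence after 30 min at RT.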

[3] = qHTS assay to identify small molecule agonists of the progesterone receptor (PR) signaling pathway - cell viability counter screen (AID 1346799; calls by dose curve; further: nearly all actives have a fitted effect of over 45% in size; further: potency means the concentration at half of the fitted maximal effect)
Outline: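 Counter screen in the PR-UAS-bla HEK293T wells (2% charcoal-stripped FBS, 16 h compound exposure at 37 C) after the bla read. CellTiter-Glo added, 30 min at room temperature, luminescence read as cell viability.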

[4] = qHTS assay to identify small molecule antagonists of the TGF-beta/Smad signaling pathway - cell viability counter screen (AID 1346824); further: nearly all actives have a fitted effect of over 50% in size
Outline: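 SBE-bla HEK 293T cells, incubated overnight, then compound plus 0.25 ng/mL TGF-beta1 (stock added) for 5 hr at 37 C. Viability was read in the same wells by CellTiter-Glo luminescence after 30 min at room temperature.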

[5] = qHTS assay to identify small molecule agonists of the TGF-beta/Smad signaling pathway - cell viability counter screen (AID 1346829); further: top concentration of the series differs between compounds; nearly all actives have a fitted effect of over 45% in size
Outline: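 Compound-treated SBE-bla HEK 293T cells (5 hr, 37 C) were assessed for viability with CellTiter-Glo in parallel with the reporter read.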

[6] = qHTS assay to identify small molecule agonists of the TGF-beta/Smad signaling pathway (AID 1346859; active means well fitted activation curve with a large enough effect in the signal ratio in the repeat runs, not every such curve was filed as active; the % refers to the signal ratio; further: series mostly up to about 77 µM)
Outline: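 SBE-bla HEK293T cells plated overnight, then compound exposure for 5 h at 37 C. Beta-lactamase reporter read with LiveBLAzer B/G FRET substrate after 2 h at room temperature, fluorescence at 405 nm excitation, 460/530 nm emission.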

[7] = biological target: Thyrotropin-releasing hormone receptor (Homo sapiens) (UniProt P34981); experiment: qHTS assay to identify small molecule antagonists of the thyrotropin-releasing hormone receptor (TRHR) signaling pathway (AID 1346877; active means well fitted inhibition curve with a large enough effect in the repeat runs, not every such curve was filed as active; further: series mostly up to about 51 µM)
Chain of Thyrotropin-releasing hormone receptor (Homo sapiens) (P34981 whole entry, looked up): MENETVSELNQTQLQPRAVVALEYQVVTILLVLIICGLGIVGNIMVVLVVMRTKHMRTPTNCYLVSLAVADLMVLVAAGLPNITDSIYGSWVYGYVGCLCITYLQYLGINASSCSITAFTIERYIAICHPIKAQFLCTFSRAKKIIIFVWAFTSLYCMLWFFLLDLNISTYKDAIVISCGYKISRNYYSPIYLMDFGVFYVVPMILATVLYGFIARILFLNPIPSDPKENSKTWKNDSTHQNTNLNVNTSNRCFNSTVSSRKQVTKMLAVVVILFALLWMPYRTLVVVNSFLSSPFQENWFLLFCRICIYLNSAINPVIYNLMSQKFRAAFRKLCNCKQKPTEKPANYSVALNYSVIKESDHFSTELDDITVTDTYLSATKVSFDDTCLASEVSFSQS
Outline: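 In this cell-based calcium flux format, HEK293 cells expressing TRHR received test compound for 5 min before the agonist TRH (1 nM final). Dye loading lasted 2 h at 37 °C.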

[8] = biological target: Thyrotropin-releasing hormone receptor (Homo sapiens) (UniProt P34981); experiment: qHTS assay to identify small molecule agonists of the thyrotropin-releasing hormone receptor (TRHR) signaling pathway (AID 1346891; calls by dose curve; further: potency means the concentration at half of the fitted maximal effect; on activation: series mostly up to about 58 µM)
Outline: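 HEK293 cells expressing TRHR plated 18 h at 37 C/5% CO2, calcium dye-loaded 2 h at 37 C, then compound added (agonist mode); kinetic calcium fluorescence read 3 min at 1 s intervals; 15 concentrations in triplicate.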

[9] = Human pregnane X receptor (PXR) small molecule agonists, qHTS cell viability counter screen (AID 1346977); further: nearly all actives have a fitted effect of over 50% in size; further: potency means the concentration at half of the fitted maximal effect
Outline: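 PXR-Luc HepG2 cells (2,000/well, 5% charcoal-stripped FBS) preincubated 5 hr, then exposed to compounds 24 hr at 37 C. Viability read in the same wells by CellTiter-Fluor fluorescence, reagent added at 23 hr, 1 hr incubation.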

[10] = biological target: Progesterone receptor (Homo sapiens) (UniProt P06401); experiment: qHTS assay to identify small molecule antagonists of the progesterone receptor (PR) signaling pathway (AID 1346795; active means well fitted inhibition curve with a large enough effect in the signal ratio in the repeat runs, not every such curve was filed as active; the % refers to the signal ratio; further: potency means the concentration at half of the fitted maximal effect)
Outline: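 PR-UAS-bla HEK293T cells with beta-lactamase reporter under UAS control, in 2% charcoal-stripped FBS, treated with compounds plus 1 nM promegestone (R5020, final) for 16 hr at 37C. Read-out: FRET beta-lactamase substrate fluorescence after 2 hr at room temperature.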
On the % scale 0 is the no-effect control and ±100 the full control effect.

NCCCOCCOCCOCCCN
inactive: outcome [1] | Potency [4] | Potency [5] | outcome [6] | outcome [7] | Potency [8] | Potency [9]
active: Potency [2] 9.69 µM | Potency [3] 8.63 µM

CN1CCC(OC(c2ccccc2)c2ccccc2)CC1
inactive: outcome [1] | Potency [10] | Potency [4] | Potency [5] | outcome [6] | outcome [7] | Potency [8]

O=C(O)Cn1c(C(=O)Nc2nc(-c3ccccc3Cl)cs2)cc2ccccc21
active: Potency [8] 3.79 µM
inactive: outcome [1] | Potency [2] | Potency [4] | Potency [5] | outcome [7] | Potency [9]

CC(=O)CC(=O)c1ccccc1
inactive: outcome [1] | Potency [2] | Potency [4] | Potency [5] | outcome [6] | outcome [7] | Potency [8] | Potency [9]

NC[C@H]1O[C@H](O[C@H]2[C@H](O)[C@@H](O[C@H]3O[C@H](CO)[C@@H](O)[C@H](N)[C@H]3O)[C@H](N)C[C@@H]2N)[C@H](O)[C@@H](O)[C@@H]1O
inactive: activation [1] 0.496% [at 8.39 µM] | activity change, negative = cytotoxicity [2] 1.76% [at 8.39 µM] | viability change, negative = cytotoxic [4] 0.819% [at 6.97 µM] | activity change, negative = cytotoxicity [5] 4.11% [at 6.97 µM] | activation [6] -1.71% [at 6.97 µM] | activity change, negative = cytotoxicity [9] -6.07% [at 8.39 µM]

CC(C)=CCCC(C)CC=O (stereo not given)
inactive: outcome [1] | Potency [2] | Potency [3] | Potency [4] | Potency [5] | outcome [6] | Potency [9]

CCOC(=S)SSC(=S)OCC
inactive: outcome [1] | Potency [10] | Potency [4] | Potency [5] | outcome [6] | Potency [9]

OCC1CC2CC1C1CCC(CO)C21 (stereo not given)
active: Potency [2] 27.3 µM
inactive: outcome [1] | Potency [4] | Potency [5] | outcome [6] | Potency [9]

Cc1cc(O)ccc1N
inactive: outcome [1] | Potency [3] | Potency [4] | Potency [5] | outcome [6] | outcome [7] | Potency [8]

CCc1nn(C2CCCCC2)c2cc(C3(C#N)CCC(C(=O)O)CC3)ccc12 (stereo not given)
active: Potency [9] 48.6 µM
inactive: outcome [1] | Potency [4] | Potency [5] | outcome [7] | Potency [8]

CN(C(=O)CCCOc1ccc2[nH]c(=O)ccc2c1)C1CCCCC1
inactive: outcome [1] | Potency [4] | Potency [5] | outcome [7] | Potency [8] | Potency [9]

CN1CCN(C2=Nc3ccccc3Sc3ccc(Cl)cc32)CC1
inactive: outcome [1] | Potency [3] | Potency [4] | Potency [5] | outcome [7] | Potency [8] | Potency [9]

CCCOc1ccc2nc(NC(=O)OC)[nH]c2c1
inactive: outcome [1] | Potency [5] | outcome [6] | Potency [9]

c1ccc(OCc2ccc(CCCN3CCOCC3)cc2)cc1
inactive: outcome [1] | Potency [4] | Potency [5] | outcome [6] | outcome [7] | Potency [8]

O=C(Nc1ccccc1)OCC(CN1CCCCC1)OC(=O)Nc1ccccc1 (stereo not given)
active: Potency [10] 23.7 µM
inactive: Potency [2] | Potency [3] | Potency [4] | Potency [5] | outcome [6] | Potency [8]

C#CCOC(=O)[C@@H](C)Oc1ccc(Oc2ncc(Cl)cc2F)cc1
inactive: Potency [10] | Potency [2] | Potency [4] | Potency [5] | outcome [6] | outcome [7] | Potency [8] | Potency [9]

CC(C)(C)c1cc(O)c(C(C)(C)C)cc1O
inactive: outcome [1] | Potency [4] | Potency [5] | outcome [6] | Potency [8]

Cc1ncsc1CCO
inactive: Potency [10] | Potency [2] | Potency [3] | Potency [5] | outcome [6] | outcome [7] | Potency [8] | Potency [9]

CC(=O)Nc1ccc(/C=N/NC(N)=S)cc1
inactive: Potency [10] | Potency [2] | Potency [3] | Potency [4] | Potency [5] | outcome [6] | Potency [9]

C=CC[N+]1([C@H]2C[C@H]3[C@@H]4CC[C@H]5C[C@H](OC(C)=O)[C@@H](N6CCCCC6)C[C@]5(C)[C@H]4CC[C@]3(C)[C@H]2OC(=O)CC)CCCCC1
inactive: Potency [10] | Potency [2] | Potency [3] | Potency [4] | Potency [5] | outcome [6] | outcome [7] | Potency [8] | Potency [9]

O=C(O)COC(=O)Cc1ccccc1Nc1c(Cl)cccc1Cl
inactive: outcome [1] | Potency [3] | Potency [4] | Potency [5] | outcome [6] | Potency [9]

CC/C(=C\C(=N/O)C(N)=O)C(C)[N+](=O)[O-] (stereo not given)
inactive: Potency [10] | Potency [2] | Potency [3] | Potency [4] | Potency [5] | outcome [6] | outcome [7] | Potency [8] | Potency [9]

CC(C)CCCC(C)CCO (stereo not given)
inactive: Potency [10] | Potency [2] | Potency [3] | Potency [4] | Potency [5] | outcome [6] | Potency [8] | Potency [9]

CCCCOc1ccc(CC(=O)NO)cc1
inactive: outcome [1] | Potency [4] | Potency [5] | outcome [6]

O=C(NN1CCCC1)NS(=O)(=O)c1ccc(Cl)cc1
inactive: Potency [10] | Potency [2] | Potency [3] | Potency [4] | Potency [5] | outcome [6] | outcome [7] | Potency [8] | Potency [9]

CC(CN)CCCN (stereo not given)
inactive: Potency [10] | Potency [2] | Potency [3] | Potency [5] | outcome [6] | outcome [7] | Potency [8] | Potency [9]

CCCCOCCOCCOCCOCCO
inactive: outcome [1] | Potency [4] | Potency [5] | outcome [6] | outcome [7] | Potency [8] | Potency [9]

O=C(O)c1cn(C2CC2)c2cc(Cl)c(F)cc2c1=O
inactive: Potency [10] | Potency [2] | Potency [3] | Potency [4] | Potency [5] | outcome [7] | Potency [8] | Potency [9]

Reference: PubChem BioAssay (Tox21)
